Screening data (PubChem)
GDH-TPI counter-1 – GDH-TPI coupling enzyme inhibitors, primary screen, artefact control for M. tuberculosis FBA inhibitor project, biochemical, absorbance, full deck; inhibition, % at 4.8 µM; 1.2% of 360,000 active; GDH-TPI coupled enzyme counterscreen, NADH absorbance; in the data active = inhibition above about 30%;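 note: 0% = DMSO wells and 100% = wells lacking the enzyme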
Mtb hypoxia inh – PubChem AID 1159583. fluorescence inhibition, % (concentration not given with the values). 0.1% of 300,000 active. M. tuberculosis hypoxia-regulated fluorescent reporter, fluorescence; in the data active = fluorescence inhibition mostly above about 23%, no sharp cut-off; inactive = mostly below about 17%
Mtb BioA inh – M. tuberculosis BioA enzyme inhibitors, primary screen, biochemical, plate reader, single point, HTS | purified M. tuberculosis BioA enzyme | inhibition, % at 9.99 µM | 0.096% of 360,000 active | AID 602481, 2012; in the data active = inhibition above about 40%; inconclusive = no clear call, values can overlap the other calls
Mtb FBA inh – Mtb FBA enzyme inhibitors, primary screen, biochemical, fluorescence, strain H37Rv | 2.3% of 360,000 active | Fructose-bisphosphate aldolase (Mycobacterium tuberculosis (strain ATCC 25618 / H37Rv)), … | purified M. tuberculosis FBA, fluorescence read-out | inhibition, % at 1 µM;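 note: 0% = vehicle and 100% = reference inhibitor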
Target sequence (P9WQA3 whole entry, looked up): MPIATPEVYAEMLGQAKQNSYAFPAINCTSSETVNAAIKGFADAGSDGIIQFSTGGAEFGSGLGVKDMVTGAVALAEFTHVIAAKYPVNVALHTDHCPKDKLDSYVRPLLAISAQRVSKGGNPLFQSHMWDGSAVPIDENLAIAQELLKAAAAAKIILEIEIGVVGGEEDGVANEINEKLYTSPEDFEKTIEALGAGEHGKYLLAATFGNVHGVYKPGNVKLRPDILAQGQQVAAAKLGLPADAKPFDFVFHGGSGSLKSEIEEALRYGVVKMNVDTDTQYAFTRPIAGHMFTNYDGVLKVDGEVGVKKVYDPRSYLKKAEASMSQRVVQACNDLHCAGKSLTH
FadD28 binding – inhibitors of FadD28 bisubstrate probe binding, primary screen, biochemical, fluorescence polarization, single point. Mycobacterium tuberculosis FadD28 fatty-acid-AMP ligase. inhibition, % at 12.5 µM. 0.22% of 360,000 active. AID 588549, 2011; in the data active = inhibition above about 8.5%, passing the limit was not always enough; inconclusive = no clear call, values can overlap the other calls
Mtb FBA confirm – M. tuberculosis aldolase blockers, biochemical, fluorescence, strain H37Rv, confirmation | AID 651616, 2012 | shares compounds with Mtb FBA inh | purified M. tuberculosis FBA, fluorescence read-out | 78% of 5,600 active | inhibition, % at 1 µM;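 note: 0% = vehicle wells and 100% = reference inhibitor wells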
GDH-TPI counter-2 – GDH-TPI coupling enzyme inhibitors, artefact control for M. tuberculosis FBA inhibitor project, biochemical, fluorescence, high throughput; AID 652141, 2013; shares compounds with Mtb FBA inh; GDH-TPI coupled enzyme counterscreen; inhibition, % at 1 µM; 81% of 5,600 active; in the data active = inhibition above about 10%
* = called active by the depositor; u = inconclusive; x = not tested or not shown; + = active, no number. This is a sample that favours compounds with a hit; in the whole collection about 2.9% have one here. Cut-off read from the data, not from the text of the source, unless noted: active = inhibition above about 27%; inactive = the rest.

SMILES	GDH-TPI counter-1	Mtb hypoxia inh	Mtb BioA inh	Mtb FBA inh	FadD28 binding	Mtb FBA confirm	GDH-TPI counter-2
CC(C#N)(Nc1ccc(Cl)cc1)c1cccnc1 (stereo not given)	10	-9	0	28*	-2	+	+
COc1ccc(C(=O)NN=Cc2ccc(SC)cc2)cc1	x	6	x	x	x	x	x
CCOc1cc(C=NNC(=O)C(=O)NC2CC2)cc(Br)c1O	x	15	x	x	x	x	x
O=C(Nc1ccccc1)C1Cc2c(-c3ccc4c(c3)OCO4)ccnc2O1 (stereo not given)	7	x	2	46*	-4	143*	146*
CNC(=S)NN=Cc1ccc(-c2ccc(Cl)c([N+](=O)[O-])c2)o1	x	14	x	x	x	x	x
O=C(O)CCc1nn2c3ccccc3n(Cc3ccccc3F)c2nc1=O	5	-5	8	37*	0	110*	87*
CO[C@@H]1CC[C@@H]2CCN(C)C(=O)[C@@H](C)CN(C)C(=O)c3cc(C#N)ccc3OC[C@H]1O2	x	x	-1	x	x	x	x
CCC(=O)c1ccc(N2CCN(C(=O)c3ccccc3F)CC2)c(F)c1	-4	4	x	2	0	x	x
CCN1CCN(c2cc3c(nn2)Oc2ccccc2N3C)CC1	8	9	x	73*	0	5	-5
C[C@H](CO)N1C[C@H](C)[C@@H](CN(C)Cc2ccc(C(=O)O)cc2)Oc2cc(C#CCC3CCCC3)ccc2S1(=O)=O	x	x	0	x	x	x	x
O=C(O)CN1C(=O)/C(=C\c2cc(Br)ccc2OCc2ccccc2Cl)SC1=S	13	2	4	6	-3	x	x
CCN(CC)CCN1C(=O)c2ccccc2NC1c1ccc(C)cc1 (stereo not given)	10	13	0	79*	-2	63*	38*
COCCNC(=O)c1c(N)n(CCC2=CCCCC2)c2nc3ccccc3nc12	13	4	-5	54*	-4	77*	56*
Cc1cccc(C(=O)O)c1O	1	x	-1	38*	2	87*	52*
Cc1ccc(CNC(=O)C2C3C=CC4(CN(Cc5cccnc5)C(=O)C24)O3)cc1 (stereo not given)	2	x	-1	68*	-1	9	-2
Cc1ccc(C)c(S(=O)(=O)NN=Cc2ccc(F)cc2)c1	x	18	x	x	x	x	x
CCCn1nc2cc(C(=O)NCc3ccc(OC)cc3)ccc2c1OCC	3	1	-2	48*	-1	60*	32*
CCOc1ccc2nc(N3CCOCC3)nc(C)c2c1	15	x	-3	51*	0	131*	109*
CCN(CC)CCn1c2ccccc2c2cnc(N)c(C#N)c21	5	x	x	29*	-3	+	180*
Fc1ccc2c(c1)[C@H]1OCC[C@H]1[C@@H](c1ccco1)N2	-1	16	0	18	-1	x	x
CCN(CC)CC(=O)Nc1cc(N(C)C)nc2ccccc12	38*	4	0	36*	-2	30*	26*
Cc1ccc(NCc2ccc(Cl)nc2)c(NCc2ccc(Cl)nc2)c1	4	-4	x	28*	-3	-5	-6
CN1C(=O)c2ccc(NC(=O)c3ccc(Cl)cc3Cl)cc2C1=O	4	-3	-1	38*	0	95*	70*
Cc1ccc(S(=O)(=O)Nc2ccc3c(c2)C(=O)N([C@@H](C)CO)C[C@H](C)[C@@H](CN(C)S(C)(=O)=O)OCCCC[C@H](C)O3)cc1	x	x	1	x	x	x	x
CCOc1cc([N+](=O)[O-])cc(C=NNC(=O)c2c(-c3ccccc3)noc2C)c1O	x	-3	x	x	x	x	x
SMILES	GDH-TPI counter-1	Mtb hypoxia inh	Mtb BioA inh	Mtb FBA inh	FadD28 binding	Mtb FBA confirm	GDH-TPI counter-2
N#Cc1c(-c2ccccc2)c(C#N)c2nc3ccccc3n2c1N	13	-10	x	83*	-2	91*	67*
CNC[C@H]1Oc2ccc(NC(=O)NC(C)C)cc2CC(=O)N([C@@H](C)CO)C[C@H]1C	x	x	-1	x	x	x	x
COc1ccccc1NC(=O)N1CCOCC1	1	14	-2	0	0	x	x
Cc1cc(C)n2nc(C(=O)OCC(=O)c3ccccc3)nc2n1	0	-10	-1	28*	-2	95*	68*
CCCN(CC(=O)Nc1ccccc1C)C(=O)/C=C/c1cccs1	26	-1	-1	-1	-3	x	x
CCN(N=Cc1ccc(Cl)cc1)c1cc(=O)n(C)c(=O)[nH]1	x	5	x	x	x	x	x
O=C(N/N=C/c1ccc([N+](=O)[O-])o1)C1CCCC1	12	x	-1	-2	-1	x	x
CCOC(=O)Nc1ccc2c(CN3CCN(S(=O)(=O)c4ccccc4)CC3)cc(=O)oc2c1	2	7	-1	5	0	x	x
CNC(=O)COC(=O)COc1ccc2c(C)cc(=O)oc2c1	3	12	0	23	-5	x	x
COc1ccc(CCNC(=O)COC(=O)c2ccccc2NCCO)cc1OC	5	8	-1	91*	0	128*	78*
CCS(=O)(=O)Nc1ccc2c(c1)C(=O)N(C)C[C@H](OC)[C@H](C)CN(CC1CCCCC1)[C@@H](C)CO2	x	x	2	x	x	x	x
CSc1ccc(/C=C/C(=O)OCC(=O)NC2CCCCCC2)cc1	29	x	-3	30*	0	+	196*
C/C(=N\Nc1nc(-c2cc(C)ccc2C)cs1)c1cc2c(ccc3ccccc32)oc1=O	12	x	x	29*	-2	69*	43*
Cc1cc(N2CCN(C)CC2)nc2ccc(NC(=S)N3CCN(c4ccc(F)cc4)CC3)cc12	-3	-1	-1	9	-3	x	x
Cc1ccc(S(=O)(=O)c2cc3c(=O)n4ccccc4nc3n(Cc3ccco3)c2=N)cc1	35*	-6	-3	87*	-4	+	+
Cn1nc(/C=C/c2ccccc2)ccc1=O	0	5	1	31*	-3	64*	56*
COc1cccc(-c2nc(C#N)c(N3CCN(C(=O)c4ccco4)CC3)o2)c1	12	12	1	27	-1	x	x
O=c1nc(-c2ccccc2)n(-c2ccc(Cl)cc2)[nH]1	-2	5	-1	28*	-3	128*	105*
O=C(NCCN1C(=O)S/C(=C\c2ccccc2Cl)C1=O)C1=COCCO1	20	2	2	2	-1	x	x
c1ccc(-c2cc3ccccc3[nH]2)cc1	5	3	-3	60*	0	114*	93*
c1ccc2c(-c3nc4ccccc4[nH]3)cccc2c1	0	x	x	107*	-5	80*	42*
O=C(Cc1ccc(Br)cc1)NN=Cc1ccc(-c2cccc(C(=O)O)c2)o1	x	13	x	x	x	x	x
